About 8,800 targets were measured; listed, in parts, are those with a hit and a random draw of the rest. About 0.5% of all pairs of compound and target were hits. A number with no mark means an inactive call.
Legend:
Test in all cases: log2 fold change, soluble protein after heating vs DMSO (PISA); higher = thermal stabilisation; K562 lysate, 10 uM; active = over 0.2 and 3.5 SD of the protein, either way, in both replicates (recomputed)
[1] = compound: CS(=O)(=O)CCNCc1ccc(-c2ccc3ncnc(Nc4ccc(OCc5cccc(F)c5)c(Cl)c4)c3c2)o1 [lapatinib]
How it was run: (§1)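 K562 pellets were dounce-homogenised in PBS pH 7.4 with 1 mM MgCl2, and the crude extract at 1 mg/mL protein was treated with 10 μM compound for 30 min. Aliquots were heated for 3 min across 48°C-58°C, pooled, and brought to 0.5% NP-40 at 4°C; soluble protein was the supernatant after 21,000xg for 90 min. Soluble protein was quantified by TMTpro 16plex LC-MS/MS with channel sums equalised, and reported as log2 fold change in thermal stability against DMSO controls, with values from duplicates.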

[2] = compound: Cc1cc(Nc2cc(N3CCN(C)CC3)nc(Sc3ccc(NC(=O)C4CC4)cc3)n2)n[nH]1 [tozasertib]
How it was run: as §1

[3] = compound: CS(=O)(=O)N1CCN(Cc2cc3nc(-c4cccc5[nH]ncc45)nc(N4CCOCC4)c3s2)CC1 [pictilisib]
How it was run: as §1

[4] = compound: C[C@@H](Oc1cc(-c2cnn(C3CCNCC3)c2)cnc1N)c1c(Cl)ccc(F)c1Cl [crizotinib]
How it was run: as §1

[5] = compound: C[C@H](C1=CC=C(C=C1)C(=O)NC2=C3C=CNC3=NC=C2)N
How it was run: as §1

[6] = compound: C[C@H](Nc1ncnc2nc[nH]c12)c1cc2cccc(Cl)c2c(=O)n1-c1ccccc1 [duvelisib]
How it was run: as §1

[7] = compound: Cc1cc(Nc2cc(CN3CCOCC3)c3nc(C)c(Cc4ccc(Cl)cc4F)n3n2)n[nH]1 [gandotinib]
How it was run: as §1

[8] = compound: Cc1ccc(-n2nc(C(C)(C)C)cc2NC(=O)Nc2ccc(OCCN3CCOCC3)c3ccccc23)cc1 [doramapimod]
How it was run: as §1

[9] = compound: Cc1ccc(NC(=O)c2ccc(CN3CC[C@H](N(C)C)C3)c(C(F)(F)F)c2)cc1Nc1nccc(-c2cncnc2)n1 [bafetinib]
How it was run: as §1

[10] = compound: Cc1cccc(CC(=O)N2CCc3c2ccc(-c2cn(C)c4ncnc(N)c24)c3F)n1
How it was run: as §1

Chain of UniProt Q9P1F3 (Q9P1F3 whole entry, looked up): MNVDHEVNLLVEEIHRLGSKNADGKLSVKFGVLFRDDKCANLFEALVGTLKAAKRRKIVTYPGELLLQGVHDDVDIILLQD
Chain of UniProt Q9Y303 (Q9Y303 whole entry, looked up): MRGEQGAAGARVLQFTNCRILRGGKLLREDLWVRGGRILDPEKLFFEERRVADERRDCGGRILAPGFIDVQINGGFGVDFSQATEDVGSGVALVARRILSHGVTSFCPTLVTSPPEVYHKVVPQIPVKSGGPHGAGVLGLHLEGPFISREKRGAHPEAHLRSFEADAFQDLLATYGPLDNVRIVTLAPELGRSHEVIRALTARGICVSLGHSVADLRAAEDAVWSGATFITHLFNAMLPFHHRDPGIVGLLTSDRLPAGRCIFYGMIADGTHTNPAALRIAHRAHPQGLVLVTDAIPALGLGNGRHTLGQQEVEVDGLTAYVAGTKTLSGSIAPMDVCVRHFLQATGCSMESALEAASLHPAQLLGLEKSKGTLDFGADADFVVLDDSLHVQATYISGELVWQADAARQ
Chain of UniProt O15120 (O15120 whole entry, looked up): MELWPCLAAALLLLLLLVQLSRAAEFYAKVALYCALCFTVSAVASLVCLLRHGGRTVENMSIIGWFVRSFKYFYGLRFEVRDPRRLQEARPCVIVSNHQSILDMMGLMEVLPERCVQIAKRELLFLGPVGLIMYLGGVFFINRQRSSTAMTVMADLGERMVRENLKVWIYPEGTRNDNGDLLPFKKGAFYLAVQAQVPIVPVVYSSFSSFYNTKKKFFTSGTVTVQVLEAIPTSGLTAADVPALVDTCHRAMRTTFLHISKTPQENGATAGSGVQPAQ
Chain of UniProt Q8NFV4 (Q8NFV4 whole entry, looked up): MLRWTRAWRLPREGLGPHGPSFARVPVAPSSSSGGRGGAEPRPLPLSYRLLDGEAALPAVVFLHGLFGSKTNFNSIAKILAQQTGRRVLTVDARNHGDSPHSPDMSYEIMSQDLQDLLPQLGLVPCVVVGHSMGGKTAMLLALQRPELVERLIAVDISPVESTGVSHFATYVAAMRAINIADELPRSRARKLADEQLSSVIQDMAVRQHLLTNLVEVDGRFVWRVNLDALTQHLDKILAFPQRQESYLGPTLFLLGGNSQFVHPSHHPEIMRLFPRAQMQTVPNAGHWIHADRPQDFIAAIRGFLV
Chain of UniProt Q8N8A2 (Q8N8A2 whole entry, looked up): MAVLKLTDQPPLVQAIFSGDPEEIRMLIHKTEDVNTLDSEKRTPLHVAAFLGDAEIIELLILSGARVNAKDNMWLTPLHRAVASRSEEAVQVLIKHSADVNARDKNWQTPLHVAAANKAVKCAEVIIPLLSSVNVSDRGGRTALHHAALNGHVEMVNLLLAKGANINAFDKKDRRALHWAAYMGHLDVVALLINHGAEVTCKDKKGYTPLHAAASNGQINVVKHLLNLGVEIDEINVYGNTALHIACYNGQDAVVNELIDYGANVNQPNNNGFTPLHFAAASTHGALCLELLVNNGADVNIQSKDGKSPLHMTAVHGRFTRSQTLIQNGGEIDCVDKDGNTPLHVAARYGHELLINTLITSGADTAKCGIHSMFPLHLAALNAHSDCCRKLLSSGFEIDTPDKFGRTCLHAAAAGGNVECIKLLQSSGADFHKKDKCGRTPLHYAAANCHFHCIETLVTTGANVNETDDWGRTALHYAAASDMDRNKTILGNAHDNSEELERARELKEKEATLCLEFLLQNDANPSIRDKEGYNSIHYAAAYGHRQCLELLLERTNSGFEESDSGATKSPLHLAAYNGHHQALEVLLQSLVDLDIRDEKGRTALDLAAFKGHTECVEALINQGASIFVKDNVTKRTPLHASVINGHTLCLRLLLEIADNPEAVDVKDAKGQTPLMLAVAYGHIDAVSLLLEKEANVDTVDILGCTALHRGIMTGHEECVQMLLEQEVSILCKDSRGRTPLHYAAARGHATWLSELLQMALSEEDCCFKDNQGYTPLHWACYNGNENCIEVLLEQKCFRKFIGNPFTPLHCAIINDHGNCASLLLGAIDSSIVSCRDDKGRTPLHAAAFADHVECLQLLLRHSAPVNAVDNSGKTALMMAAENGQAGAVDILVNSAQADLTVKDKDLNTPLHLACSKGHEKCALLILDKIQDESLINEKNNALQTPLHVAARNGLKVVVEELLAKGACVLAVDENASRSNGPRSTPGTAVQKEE
Chain of UniProt O43823 (O43823 whole entry, looked up): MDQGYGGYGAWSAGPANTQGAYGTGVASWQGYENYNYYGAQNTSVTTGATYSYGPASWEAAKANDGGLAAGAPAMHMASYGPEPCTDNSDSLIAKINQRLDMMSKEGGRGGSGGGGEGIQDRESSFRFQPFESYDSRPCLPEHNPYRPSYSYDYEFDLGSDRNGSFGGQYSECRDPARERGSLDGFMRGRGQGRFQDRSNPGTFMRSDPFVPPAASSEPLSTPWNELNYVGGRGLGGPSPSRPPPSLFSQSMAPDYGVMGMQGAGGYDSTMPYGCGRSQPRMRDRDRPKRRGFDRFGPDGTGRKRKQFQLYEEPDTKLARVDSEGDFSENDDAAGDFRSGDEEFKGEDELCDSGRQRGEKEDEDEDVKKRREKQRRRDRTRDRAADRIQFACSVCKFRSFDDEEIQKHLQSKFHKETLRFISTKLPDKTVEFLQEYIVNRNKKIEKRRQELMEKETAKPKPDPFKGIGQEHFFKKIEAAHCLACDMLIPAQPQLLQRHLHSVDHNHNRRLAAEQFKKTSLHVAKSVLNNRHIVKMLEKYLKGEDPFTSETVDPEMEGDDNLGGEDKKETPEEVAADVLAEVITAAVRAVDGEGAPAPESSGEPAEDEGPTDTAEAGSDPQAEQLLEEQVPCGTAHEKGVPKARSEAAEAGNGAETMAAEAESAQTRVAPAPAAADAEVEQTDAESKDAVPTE
Chain of UniProt Q3SXY8 (Q3SXY8 whole entry, looked up): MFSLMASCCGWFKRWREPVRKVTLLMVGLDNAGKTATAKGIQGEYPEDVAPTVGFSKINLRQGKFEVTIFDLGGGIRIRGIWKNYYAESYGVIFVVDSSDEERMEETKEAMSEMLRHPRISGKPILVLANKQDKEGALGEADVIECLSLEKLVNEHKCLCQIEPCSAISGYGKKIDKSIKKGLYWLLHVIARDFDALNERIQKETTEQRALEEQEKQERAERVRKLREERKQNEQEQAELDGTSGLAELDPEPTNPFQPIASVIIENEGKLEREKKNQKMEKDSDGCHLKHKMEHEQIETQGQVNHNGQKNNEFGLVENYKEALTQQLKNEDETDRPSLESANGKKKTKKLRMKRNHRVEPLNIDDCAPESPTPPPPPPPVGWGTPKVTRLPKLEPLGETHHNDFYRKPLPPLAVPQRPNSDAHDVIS
Chain of UniProt P35611 (P35611 whole entry, looked up): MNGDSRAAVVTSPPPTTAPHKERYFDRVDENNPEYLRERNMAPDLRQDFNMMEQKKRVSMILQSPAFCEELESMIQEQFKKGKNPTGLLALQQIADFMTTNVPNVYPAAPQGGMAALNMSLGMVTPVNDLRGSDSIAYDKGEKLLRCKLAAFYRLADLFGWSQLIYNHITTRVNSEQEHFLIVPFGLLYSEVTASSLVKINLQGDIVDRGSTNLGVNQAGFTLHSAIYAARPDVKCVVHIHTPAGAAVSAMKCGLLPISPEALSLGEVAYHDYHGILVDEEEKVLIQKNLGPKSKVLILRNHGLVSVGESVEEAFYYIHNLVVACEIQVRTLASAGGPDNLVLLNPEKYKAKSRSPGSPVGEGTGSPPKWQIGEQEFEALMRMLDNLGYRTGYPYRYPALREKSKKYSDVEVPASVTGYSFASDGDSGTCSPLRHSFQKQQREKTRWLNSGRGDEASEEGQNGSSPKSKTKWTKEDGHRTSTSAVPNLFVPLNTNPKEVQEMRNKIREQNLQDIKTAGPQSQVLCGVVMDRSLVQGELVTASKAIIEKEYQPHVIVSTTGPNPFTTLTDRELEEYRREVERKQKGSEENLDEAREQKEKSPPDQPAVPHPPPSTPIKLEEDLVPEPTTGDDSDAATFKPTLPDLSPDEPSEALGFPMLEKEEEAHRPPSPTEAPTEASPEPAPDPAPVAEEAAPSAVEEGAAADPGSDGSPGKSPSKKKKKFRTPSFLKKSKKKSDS
Chain of UniProt P14621 (P14621 whole entry, looked up): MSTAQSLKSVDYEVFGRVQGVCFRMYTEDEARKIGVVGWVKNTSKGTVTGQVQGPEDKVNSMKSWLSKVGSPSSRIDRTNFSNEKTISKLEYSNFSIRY
Chain of UniProt Q13155 (Q13155 whole entry, looked up): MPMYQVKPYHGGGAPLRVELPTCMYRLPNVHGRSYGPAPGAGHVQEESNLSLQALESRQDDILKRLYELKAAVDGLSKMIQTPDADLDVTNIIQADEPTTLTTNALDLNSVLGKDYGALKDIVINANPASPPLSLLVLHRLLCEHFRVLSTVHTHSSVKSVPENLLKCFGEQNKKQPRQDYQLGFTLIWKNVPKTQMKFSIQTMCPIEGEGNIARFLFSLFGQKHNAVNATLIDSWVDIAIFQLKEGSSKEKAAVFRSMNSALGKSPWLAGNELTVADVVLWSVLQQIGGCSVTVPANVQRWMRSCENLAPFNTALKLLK
Chain of UniProt Q04771 (Q04771 whole entry, looked up): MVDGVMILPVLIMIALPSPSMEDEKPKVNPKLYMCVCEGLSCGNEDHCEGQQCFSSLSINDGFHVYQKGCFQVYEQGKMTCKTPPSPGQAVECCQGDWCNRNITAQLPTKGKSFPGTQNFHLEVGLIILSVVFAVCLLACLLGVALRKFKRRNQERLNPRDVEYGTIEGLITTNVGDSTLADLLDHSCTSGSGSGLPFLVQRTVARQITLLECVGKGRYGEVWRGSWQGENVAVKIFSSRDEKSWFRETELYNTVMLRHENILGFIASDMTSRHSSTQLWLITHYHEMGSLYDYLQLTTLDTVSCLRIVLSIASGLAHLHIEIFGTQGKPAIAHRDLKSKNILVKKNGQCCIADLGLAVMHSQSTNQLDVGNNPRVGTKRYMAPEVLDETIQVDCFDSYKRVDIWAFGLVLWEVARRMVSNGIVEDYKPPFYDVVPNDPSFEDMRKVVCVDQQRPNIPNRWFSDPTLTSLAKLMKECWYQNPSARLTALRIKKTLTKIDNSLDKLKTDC

Row | Target | log2 fold change [1] | log2 fold change [2] | log2 fold change [3] | log2 fold change [4] | log2 fold change [5] | log2 fold change [6] | log2 fold change [7] | log2 fold change [8] | log2 fold change [9] | log2 fold change [10]
1 | ABI1 isoform 6 (UniProt Q8IZP0) | 0.007 | -0.061 | – | – | – | – | – | – | – | –
2 | AKAP8 (UniProt O43823) | 0.008 | 0.017 | -0.126 | 0.023 | 0.035 | 0.022 | 0.003 | -0.071 | -0.119 | 0.039
3 | ABRACL (UniProt Q9P1F3) | 0.154 | – | -0.075 | -0.105 | -0.053 | -0.239 | -0.003 | -0.014 | 0.09 | -0.047
4 | ABHD11 (UniProt Q8NFV4) | 0.024 | 0.081 | 0.033 | -0.019 | -0.121 | 0.028 | 0.853 (active) | -0.034 | 0.009 | 0.05
5 | AIMP2 isoform 2 (UniProt Q13155) | -0.058 | – | -0.148 | -0.036 | – | – | – | -0.019 | -0.082 | –
6 | ANXA13 isoform 2 (UniProt P27216) | -0.111 | – | -0.03 | 0.011 | 0.057 | -0.116 | 0.545 (active) | 0.038 | -0.195 | 0.284
7 | ALG13 isoform 2 (UniProt Q9NP73) | – | – | – | – | 0.054 | – | -0.088 | – | – | 0.106
8 | ADD1 isoform 4 (UniProt P35611) | -0.006 | -0.044 | -0.168 | – | -0.745 (active) | 0.029 | 0.556 | – | 0.097 | 0.563
9 | ACVR1 (UniProt Q04771) | – | – | 0.006 | – | 0.103 | -0.015 | 0.643 | – | 0.007 | -0.294
10 | ARL13B (UniProt Q3SXY8) | 0.016 | – | -0.074 | -0.075 | 0.4 (active) | 0.014 | -0.23 | -0.068 | 0.025 | -0.217
11 | ANKRD44 isoform 2 (UniProt Q8N8A2) | -0.004 | 0.12 | 0.046 | – | -1.57 (active) | – | 0.465 | – | -0.405 | 0.766 (active)
12 | ANKRD30B (UniProt Q9BXX2) | -0.049 | -0.005 | -0.068 | – | -0.558 (active) | 0.087 | 0.337 | – | -0.163 | 0.397
13 | ACLY isoform 2 (UniProt P53396) | 0.012 | 0.055 | -0.03 | 0.078 | -0.423 (active) | – | 0.323 | -0.119 | 0.004 | 0.277
14 | ACYP2 (UniProt P14621) | -0.049 | – | -0.065 | 0.082 | 0.217 | – | -0.076 | -0.024 | -0.002 | -0.105
15 | ACTG1 (UniProt K7EM38) | -0.08 | 0.207 | – | – | – | – | – | – | – | –
16 | ANP32E isoform 3 (UniProt Q9BTT0) | – | 0.165 | -0.012 | – | -0.843 (active) | – | 0.213 | – | -0.14 | 0.439
17 | AMDHD2 (UniProt Q9Y303) | – | – | – | -0.056 | 0.052 | – | -0.015 | 0.057 | – | 0.065
18 | AP3D1 isoform 2 (UniProt O14617) | 0.084 | – | – | – | 0.19 | – | -0.429 | – | – | -0.084
19 | ADK, A0A5F9ZH76 | -0.013 | – | -0.074 | – | – | – | – | – | 0.147 | –
20 | ANKRD10 (UniProt Q9NXR5) | -0.074 | – | 0.184 | 0.017 | -0.032 | -0.052 | -0.088 | -0.079 | -0.112 | 0.007
21 | ABL1 isoform 2 (UniProt P00519) | -0.01 | – | -0.094 | – | 0.135 | 0.004 | -0.04 | – | – | -0.048
22 | ALDH3A1 (UniProt P30838) | -0.002 | – | – | -0.134 | -0.721 | -0.061 | 0.569 | 0.015 | – | 0.586
23 | AGPAT2 (UniProt O15120) | – | 0.048 | – | -0.097 | 0.006 | – | -0.145 | 0.1 | – | 0.021

Source: the supplement of paper PMC10849652
